test system: Plasmodium falciparum; test: GSK_TCMDC: Inhibition of Plasmodium falciparum Dd2 in whole red blood cells, using parasite LDH activity as an index of growth. Test compounds present at 2uM; type: functional

SMILES	Inhibition
CN1CCN(CCCN(Cc2ccc(-c3cccc(CNCc4ccc5c(c4)OCO5)c3)cc2)C(=O)Nc2ccccc2)CC1.O=C(O)C(F)(F)F	87%
COc1ccc(CNc2ncnc3c2[nH]c2ccc(F)cc23)cc1	71%
Cc1ccccc1C1CCN(C2CCC(NC(=O)c3cncc(-c4ccccc4)c3)CC2)CC1 (stereo not drawn)	92%
Cc1cc(N2CCNCC2)c2cc(NC(=O)Nc3ccc(Cl)c(Cl)c3)ccc2n1.Cl	86%
N#Cc1ccccc1C(=O)N(Cc1cncn1Cc1cccc(F)c1)CC1CC1	92%
O=C(Nc1ccc(-c2cccc(-c3nc4ccccc4[nH]3)c2)cc1)c1cnn2cccnc12	36%
COc1ccc(C2CCN(CCCCNC(=O)c3ccc(NC(=O)c4ccc(Cl)cc4)cc3)C2)c(OC)c1 (stereo not drawn)	0%
Cc1cc(C(=O)Nc2ccc(-c3ccccc3)cc2)no1	94%
Cc1nc(C)c(-c2ccc(C(=O)c3ccc(Cl)cc3)cc2)c(O)c1Br	95%
OC(CNC1CCCCC1)Cn1c2ccccc2c2ccccc21 (stereo not drawn)	92%
O=C(Nc1ccc(C(F)(F)F)cc1)c1cccc(S(=O)(=O)NC2CCN(Cc3ccccc3)C2)c1.O=C(O)C(F)(F)F (stereo not drawn)	0%
Cc1cc(NC2CCN(CC3CCCCC3)C2)nc(Nc2ccc(Cl)cc2)n1 (stereo not drawn)	83%
Cc1cccc2nc(-c3ccc(-c4ccc(C(=O)NCCc5cn(C)cn5)cc4)s3)[nH]c12	8%
Cc1cccc(S(=O)(=O)Nc2cccc(CCN3CCC(N4CCCCC4)CC3)c2)c1	13%
COc1ccc2ncc(F)c(CCN3CC[C@@H](CNCc4ccc5c(c4C)OCCO5)C3)c2n1.Cl	11%
Cc1ccc(O)cc1Nc1ccnc2ccc(C(C)(C)C)cc12	100%
Cc1cc(OCc2ccncc2)cc2c1C(=O)CC(C)(C)O2	0%
O=C(Nc1ccc(C(F)(F)F)cc1)c1ccc(S(=O)(=O)NC2CCN(CC3CCCCC3)C2)cc1.O=C(O)C(F)(F)F (stereo not drawn)	16%
CC(=O)c1ccc(NC(=O)Nc2ccc(N(C)c3ccnc(Nc4cccc(CS(C)(=O)=O)c4)n3)cc2)cc1	98%
O=C(Nc1ccc(-c2cccc(-c3nc4cc(F)ccc4[nH]3)c2)cc1)Nc1ccc(F)c(F)c1F	98%

SMILES	Inhibition
CCCCc1cc(NC2CCN(C)CC2)nc(Nc2ccccc2)n1	29%
O=C(NC1CCN(Cc2ccccc2)CC1)c1ccc2c(=O)n(Cc3ccc(Cl)cc3)c(=S)[nH]c2c1	100%
CCc1c[nH]c2c(N3CCCS3(=O)=O)cc(C(=O)N[C@@H](Cc3ccccc3)[C@H](O)CNC3CCCCC3)cc12.O=CO	89%
O=C(/C=C/c1ccc(C(F)(F)F)cc1)N1CCC(CCN2CCC(c3c[nH]c4ccccc34)CC2)CC1	77%
O=C(NCCN1CCCC1)c1cccc(-c2ccc(-c3nc4ccccc4[nH]3)s2)c1	13%
CCNC(=O)Nc1cccc(-c2cccc(-c3nc4cccc(C)c4[nH]3)c2)c1	31%
CCc1ccc(CN2CCC(CNC(=O)c3cc(-c4cccc(F)c4)cs3)C2)cc1.O=C(O)C(F)(F)F (stereo not drawn)	4%
CC(C)Oc1ccc(N2CCN(CCCCNC(=O)c3ccc(NC(=O)c4ccc(Cl)cc4)cc3)CC2)c(OC(C)C)c1	85%
CCCN(CCC)C(=O)c1cc(-c2cccc(C)c2)nc2ccccc12	59%
O=C(/C=C/c1ccc(Cl)c(Cl)c1)NCCCCCN1CCC(NC(=O)Nc2ccc(Oc3ccccc3)cc2)C1 (stereo not drawn)	6%
Cc1cc(-c2ccc(CNC3CCN(C)CC3)cc2)ccc1S(=O)(=O)NCc1ccccc1.O=C(O)C(F)(F)F	97%
O=C(/C=C/c1ccc(Cl)c(Cl)c1)NCCCCCN1CCC(NC(=O)Nc2cc(F)ccc2F)CC1	22%
O=C(O)C(F)(F)F.Oc1ccc(CCNc2nc(NCCCOc3cccc(CN4CCCCC4)c3Cl)nc(N3CCNCC3)n2)cc1	22%
CCCN(CCC)CCCNc1ccc(C(=O)Nc2ccc(C)c(F)c2)cc1[N+](=O)[O-]	94%
COc1ccccc1CNc1ccnc(N2CC(Oc3ccc(F)cc3)C2)n1	95%
FC(F)(F)c1ccc2[nH]c(-c3ccc(-c4ccc(CNCCN5CCNCC5)cc4)cc3)nc2c1.O=C(O)C(F)(F)F	74%
C[C@@H](N)C#Cc1cc2c(Nc3ccc(OCc4cccc(F)c4)c(Cl)c3)ncnc2s1.O=CO	23%
CCc1cn(C)c2c(N3CCCC3=O)cc(C(=O)N[C@@H](Cc3ccccc3)[C@H](O)CNC(C)(C)c3cccc(C(F)(F)F)c3)cc12	97%
CCN(CC)c1ccc(C(=O)Cn2ccc(=N)cc2)cc1	64%

test system: HepG2; test: GSK_TCMDC: Percent inhibition of human HepG2 cell line. Test compounds present at 10uM.; type: functional

SMILES	Inhibition
CN1CCN(CCCN(Cc2ccc(-c3cccc(CNCc4ccc5c(c4)OCO5)c3)cc2)C(=O)Nc2ccccc2)CC1.O=C(O)C(F)(F)F	51%
COc1ccc(CNc2ncnc3c2[nH]c2ccc(F)cc23)cc1	38%
Cc1ccccc1C1CCN(C2CCC(NC(=O)c3cncc(-c4ccccc4)c3)CC2)CC1 (stereo not drawn)	27%
Cc1cc(N2CCNCC2)c2cc(NC(=O)Nc3ccc(Cl)c(Cl)c3)ccc2n1.Cl	23%
N#Cc1ccccc1C(=O)N(Cc1cncn1Cc1cccc(F)c1)CC1CC1	0%
O=C(Nc1ccc(-c2cccc(-c3nc4ccccc4[nH]3)c2)cc1)c1cnn2cccnc12	64%
COc1ccc(C2CCN(CCCCNC(=O)c3ccc(NC(=O)c4ccc(Cl)cc4)cc3)C2)c(OC)c1 (stereo not drawn)	18%
Cc1cc(C(=O)Nc2ccc(-c3ccccc3)cc2)no1	6%
Cc1nc(C)c(-c2ccc(C(=O)c3ccc(Cl)cc3)cc2)c(O)c1Br	10%
OC(CNC1CCCCC1)Cn1c2ccccc2c2ccccc21 (stereo not drawn)	11%
O=C(Nc1ccc(C(F)(F)F)cc1)c1cccc(S(=O)(=O)NC2CCN(Cc3ccccc3)C2)c1.O=C(O)C(F)(F)F (stereo not drawn)	39%
Cc1cc(NC2CCN(CC3CCCCC3)C2)nc(Nc2ccc(Cl)cc2)n1 (stereo not drawn)	26%
Cc1cccc2nc(-c3ccc(-c4ccc(C(=O)NCCc5cn(C)cn5)cc4)s3)[nH]c12	0%
Cc1cccc(S(=O)(=O)Nc2cccc(CCN3CCC(N4CCCCC4)CC3)c2)c1	15%
COc1ccc2ncc(F)c(CCN3CC[C@@H](CNCc4ccc5c(c4C)OCCO5)C3)c2n1.Cl	17%
Cc1ccc(O)cc1Nc1ccnc2ccc(C(C)(C)C)cc12	6%
Cc1cc(OCc2ccncc2)cc2c1C(=O)CC(C)(C)O2	0%
O=C(Nc1ccc(C(F)(F)F)cc1)c1ccc(S(=O)(=O)NC2CCN(CC3CCCCC3)C2)cc1.O=C(O)C(F)(F)F (stereo not drawn)	33%
CC(=O)c1ccc(NC(=O)Nc2ccc(N(C)c3ccnc(Nc4cccc(CS(C)(=O)=O)c4)n3)cc2)cc1	86%
O=C(Nc1ccc(-c2cccc(-c3nc4cc(F)ccc4[nH]3)c2)cc1)Nc1ccc(F)c(F)c1F	70%

SMILES	Inhibition
CCCCc1cc(NC2CCN(C)CC2)nc(Nc2ccccc2)n1	7%
O=C(NC1CCN(Cc2ccccc2)CC1)c1ccc2c(=O)n(Cc3ccc(Cl)cc3)c(=S)[nH]c2c1	16%
CCc1c[nH]c2c(N3CCCS3(=O)=O)cc(C(=O)N[C@@H](Cc3ccccc3)[C@H](O)CNC3CCCCC3)cc12.O=CO	6%
O=C(/C=C/c1ccc(C(F)(F)F)cc1)N1CCC(CCN2CCC(c3c[nH]c4ccccc34)CC2)CC1	70%
O=C(NCCN1CCCC1)c1cccc(-c2ccc(-c3nc4ccccc4[nH]3)s2)c1	27%
CCNC(=O)Nc1cccc(-c2cccc(-c3nc4cccc(C)c4[nH]3)c2)c1	7%
CCc1ccc(CN2CCC(CNC(=O)c3cc(-c4cccc(F)c4)cs3)C2)cc1.O=C(O)C(F)(F)F (stereo not drawn)	23%
CC(C)Oc1ccc(N2CCN(CCCCNC(=O)c3ccc(NC(=O)c4ccc(Cl)cc4)cc3)CC2)c(OC(C)C)c1	31%
CCCN(CCC)C(=O)c1cc(-c2cccc(C)c2)nc2ccccc12	17%
O=C(/C=C/c1ccc(Cl)c(Cl)c1)NCCCCCN1CCC(NC(=O)Nc2ccc(Oc3ccccc3)cc2)C1 (stereo not drawn)	35%
Cc1cc(-c2ccc(CNC3CCN(C)CC3)cc2)ccc1S(=O)(=O)NCc1ccccc1.O=C(O)C(F)(F)F	52%
O=C(/C=C/c1ccc(Cl)c(Cl)c1)NCCCCCN1CCC(NC(=O)Nc2cc(F)ccc2F)CC1	78%
O=C(O)C(F)(F)F.Oc1ccc(CCNc2nc(NCCCOc3cccc(CN4CCCCC4)c3Cl)nc(N3CCNCC3)n2)cc1	26%
CCCN(CCC)CCCNc1ccc(C(=O)Nc2ccc(C)c(F)c2)cc1[N+](=O)[O-]	33%
COc1ccccc1CNc1ccnc(N2CC(Oc3ccc(F)cc3)C2)n1	2%
FC(F)(F)c1ccc2[nH]c(-c3ccc(-c4ccc(CNCCN5CCNCC5)cc4)cc3)nc2c1.O=C(O)C(F)(F)F	13%
C[C@@H](N)C#Cc1cc2c(Nc3ccc(OCc4cccc(F)c4)c(Cl)c3)ncnc2s1.O=CO	17%
CCc1cn(C)c2c(N3CCCC3=O)cc(C(=O)N[C@@H](Cc3ccccc3)[C@H](O)CNC(C)(C)c3cccc(C(F)(F)F)c3)cc12	22%
CCN(CC)c1ccc(C(=O)Cn2ccc(=N)cc2)cc1	92%

Source: ChEMBL document CHEMBL1157539, “Thousands of chemical starting points for antimalarial lead identification” (Nature, 2010)
